Measurements from the supplement of paper PMC8728848.
Many of the other results were omitted from the sample, so the strongest signals are more common in it than they were.

Tests used:
Experiment in all cases: glycan array binding signal (z-score within array); higher = stronger binding
Conditions in all cases: glycan notation: IUPAC condensed, linker removed; mutation: Y54A
[1] = biological target: Fuc(a1-2)Gal(b1-4)GlcNAc(b1-2)Man
Summary of the method: (§1)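 Glycan array data were curated from 3228 arrays in the Consortium for Functional Glycomics database and kept only where the protein sequence was available. Glycan names were converted to IUPAC-condensed notation, and columns mapping to the same glycan were averaged. The binding signal is a within-array Z-score, averaged across arrays of the same protein sequence at different concentrations or buffers and across linkers. Negative Z-scores can be read as non-binding.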

[2] = biological target: Fuc(a1-2)Gal(b1-4)GlcNAc(b1-3)Gal(b1-4)GlcNAc(b1-2)Man(a1-3)[Fuc(a1-2)Gal(b1-4)GlcNAc(b1-3)Gal(b1-4)GlcNAc(b1-2)Man(a1-6)]Man(b1-4)GlcNAc(b1-4)GlcNAc
Summary of the method: as §1

[3] = biological target: Fuc(a1-2)Gal6S(b1-3)GlcNAc
Summary of the method: as §1

[4] = biological target: Fuc(a1-2)[Gal(a1-3)]Gal(b1-3)GlcNAc(b1-6)GalNAc
Summary of the method: as §1

[5] = biological target: Fuc(a1-2)[GalNAc(a1-3)]Gal(b1-3)GalNAc(b1-3)Gal(a1-4)Gal(b1-4)Glc
Summary of the method: as §1

[6] = biological target: Fuc(b1-3)GlcNAc
Summary of the method: as §1

[7] = biological target: Gal(a1-3)Gal(b1-4)GlcNAc(b1-2)Man(a1-3)[Gal(a1-3)Gal(b1-4)GlcNAc(b1-2)Man(a1-6)]Man(b1-4)GlcNAc(b1-4)GlcNAc
Summary of the method: as §1

[8] = biological target: Gal(a1-3)Gal(b1-4)GlcNAc(b1-6)GalNAc
Summary of the method: as §1

[9] = biological target: Gal(b1-3)Gal
Summary of the method: as §1

[10] = biological target: Gal(b1-3)GlcNAc(b1-3)Gal(b1-3)GlcNAc
Summary of the method: as §1

[11] = biological target: Gal(b1-3)GlcNAc(b1-3)Gal(b1-4)Glc
Summary of the method: as §1

[12] = biological target: Gal(b1-3)[Fuc(a1-4)]GlcNAc(b1-2)Man
Summary of the method: as §1

[13] = biological target: Gal(b1-3)[Fuc(a1-4)]GlcNAc(b1-2)Man(a1-3)[Gal(b1-3)[Fuc(a1-4)]GlcNAc(b1-2)Man(a1-6)]Man(b1-4)GlcNAc(b1-4)[Fuc(a1-6)]GlcNAc
Summary of the method: as §1

[14] = biological target: Gal(b1-4)GlcNAc(b1-2)[Gal(b1-4)GlcNAc(b1-4)]Man(a1-3)[Gal(b1-4)GlcNAc(b1-2)[Gal(b1-4)GlcNAc(b1-6)]Man(a1-6)]Man(b1-4)GlcNAc(b1-4)GlcNAc
Summary of the method: as §1

[15] = biological target: Gal(b1-4)GlcNAc(b1-3)Gal(b1-4)GlcNAc(b1-3)Gal(b1-4)GlcNAc(b1-3)Gal(b1-4)GlcNAc(b1-2)Man(a1-3)[Gal(b1-4)GlcNAc(b1-3)Gal(b1-4)GlcNAc(b1-3)Gal(b1-4)GlcNAc(b1-3)Gal(b1-4)GlcNAc(b1-2)Man(a1-6)]Man(b1-4)GlcNAc(b1-4)GlcNAc
Summary of the method: as §1

[16] = biological target: Gal(b1-4)GlcNAc(b1-3)Gal(b1-4)GlcNAc(b1-3)Gal(b1-4)GlcNAc(b1-3)Gal(b1-4)GlcNAc(b1-3)Gal(b1-4)GlcNAc(b1-2)Man(a1-3)[Gal(b1-4)GlcNAc(b1-3)Gal(b1-4)GlcNAc(b1-3)Gal(b1-4)GlcNAc(b1-3)Gal(b1-4)GlcNAc(b1-3)Gal(b1-4)GlcNAc(b1-2)Man(a1-6)]Man(b1-4)GlcNAc(b1-4)[Fuc(a1-6)]GlcNAc
Summary of the method: as §1

[17] = biological target: Gal(b1-4)GlcNAc(b1-3)Gal(b1-4)GlcNAc(b1-3)Gal(b1-4)GlcNAc(b1-3)Gal(b1-4)GlcNAc(b1-3)Gal(b1-4)GlcNAc(b1-2)[Gal(b1-4)GlcNAc(b1-3)Gal(b1-4)GlcNAc(b1-3)Gal(b1-4)GlcNAc(b1-3)Gal(b1-4)GlcNAc(b1-3)Gal(b1-4)GlcNAc(b1-6)]Man(a1-6)[Gal(b1-4)GlcNAc(b1-3)Gal(b1-4)GlcNAc(b1-3)Gal(b1-4)GlcNAc(b1-3)Gal(b1-4)GlcNAc(b1-3)Gal(b1-4)GlcNAc(b1-2)Man(a1-3)]Man(b1-4)GlcNAc(b1-4)[Fuc(a1-6)]GlcNAc
Summary of the method: as §1

[18] = biological target: Gal(b1-4)GlcNAc(b1-3)Gal(b1-4)GlcNAc(b1-3)[Gal(b1-4)GlcNAc(b1-3)Gal(b1-4)GlcNAc(b1-6)]GalNAc
Summary of the method: as §1

[19] = biological target: Gal(b1-6)Gal
Summary of the method: as §1

[20] = biological target: Gal3S(b1-4)[Fuc(a1-3)]GlcNAc6S
Summary of the method: as §1

[21] = biological target: Gal3S6S(b1-4)GlcNAc6S
Summary of the method: as §1

[22] = biological target: Gal4S6S(b1-4)GlcNAc
Summary of the method: as §1

[23] = biological target: Gal6S(b1-4)GlcNAc
Summary of the method: as §1

[24] = biological target: GalNAc(b1-3)Gal(a1-4)Gal(b1-4)GlcNAc(b1-3)Gal(b1-4)Glc
Summary of the method: as §1

[25] = biological target: GalNAc(b1-3)GalNAc
Summary of the method: as §1

[26] = biological target: GalNAc3S(b1-4)[Fuc(a1-3)]GlcNAc
Summary of the method: as §1

[27] = biological target: GlcA3S(b1-3)Gal(b1-4)GlcNAc(b1-3)Gal(b1-4)Glc
Summary of the method: as §1

[28] = biological target: GlcNAc(b1-2)Gal(b1-3)GalNAc
Summary of the method: as §1

[29] = biological target: Man(a1-3)[Man(a1-6)]Man(a1-6)[Man(a1-2)Man(a1-3)]Man(b1-4)GlcNAc(b1-4)GlcNAc
Summary of the method: as §1

[30] = biological target: Neu5Ac(a2-3)Gal(b1-3)GalNAc6S
Summary of the method: as §1

B1: CBP21 (Serratia marcescens), O83009 (protein)
chain: MNKTSRTLLSLGLLSAAMFGVSQQANAHGYVESPASRAYQCKLQLNTQCGSVQAEPQSVEGLKGFPQAGPADGHIASADKSTFFELDQQTPTRWNKLNLKTGPNSFTWKLTARHSTTSWRYFITKPNWDASQPLTRASFDLTPFCQFNDGGAIPAAQVTHQCNIPADRSGSHVILAVWDIADTANAFYQAIDVNLSK
glycan array binding signal (z-score) [1]: -0.872 | glycan array binding signal (z-score) [2]: 2.34 | glycan array binding signal (z-score) [3]: 4.33 | glycan array binding signal (z-score) [4]: -0.403 | glycan array binding signal (z-score) [5]: -0.164 | glycan array binding signal (z-score) [6]: -0.276 | glycan array binding signal (z-score) [7]: -0.395 | glycan array binding signal (z-score) [8]: 1.24 | glycan array binding signal (z-score) [9]: -0.635 | glycan array binding signal (z-score) [10]: 0.339 | glycan array binding signal (z-score) [11]: 1.22 | glycan array binding signal (z-score) [12]: 0.608 | glycan array binding signal (z-score) [13]: 0.588 | glycan array binding signal (z-score) [14]: 0.113 | glycan array binding signal (z-score) [15]: 0.181 | glycan array binding signal (z-score) [16]: 5.09 | glycan array binding signal (z-score) [17]: 1.3 | glycan array binding signal (z-score) [18]: -0.31 | glycan array binding signal (z-score) [19]: -0.809 | glycan array binding signal (z-score) [20]: -0.109 | glycan array binding signal (z-score) [21]: 4.88 | glycan array binding signal (z-score) [22]: 0.517 | glycan array binding signal (z-score) [23]: 4.2 | glycan array binding signal (z-score) [24]: -0.857 | glycan array binding signal (z-score) [25]: -0.995 | glycan array binding signal (z-score) [26]: 0.039 | glycan array binding signal (z-score) [27]: -0.278 | glycan array binding signal (z-score) [28]: -0.7 | glycan array binding signal (z-score) [29]: 0.228 | glycan array binding signal (z-score) [30]: 5.86
